In the first test the test system is GAK.
`COc1cc2ncnc(Nc3cccc(Br)c3)c2cc1OC.Cl` [GI230329] yielded a Kd of 0.029 µM. That is a double-digit nanomolar value.
In the case of `COc1cccc(C2=C(Nc3cc(Cl)c(O)c(Cl)c3)C(=O)NC2=O)c1` [SB-390767], the Kd is > 10 µM.
Same read-out and setting: then `c1ccc(-c2ccnc3[nH]ccc23)cc1` [SB-693578], with 3.7 µM.

The test system of the next test is GSK3A.
Compound `O=C(Nc1n[nH]c2nc(-c3ccco3)c(Br)cc12)C1CCN(Cc2ccccc2)C1.O=C(O)[C@H](O)[C@@H](O)C(=O)O` (stereo not drawn) [SB-742034] showed a Kd of 130 nM.
Compound `COc1ccc(CSc2nnc(-c3ccc4ncsc4c3)o2)cc1C(F)(F)F` registered a Kd of 79 nM.
On the same count and under the same terms, in the case of `COc1ccc(CSc2nnc(-c3ccc4nccn4c3)o2)cc1C(F)(F)F` it was 250 nM; in that of `O=C(Nc1n[nH]c2nc(-c3cccs3)c(Br)cc12)C1CCCC1` [SB-743341], 62 nM; in that of `O=c1cc(N2CCOCC2)nc2n(Cc3ccccc3F)ccn12` [GSK2297428], > 10000 nM.
The same measure, in the same setting: then `O=C(Nc1n[nH]c2nc(-c3cccs3)c(Br)cc12)C1CC1` [SB-735297], with 91 nM.

For the next test, the system named is GSK3B.
`COc1ccc(CSc2nnc(-c3ccc4ncsc4c3)o2)cc1C(F)(F)F` returned a Kd of 39 nM.
`COc1ccc(CSc2nnc(-c3ccc4nccn4c3)o2)cc1C(F)(F)F`: binding was put at a Kd of 22 nM.
`O=C(Nc1n[nH]c2nc(-c3cccs3)c(Br)cc12)C1CCCC1` [SB-743341] yielded a Kd of 120 nM.

The values are drawn from PMC5540273 (PLoS ONE, 2017).
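Also: kd values determined as follow-up on hits from a single-replicate KINOMEscan panel screen.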
